This excerpt belongs to a sample that is enriched for hits.
Dicer processing: inhibitors of human Dicer processing of pre-microRNA; Q9UPY3; cat-ELCCA pre-miR-21 Dicer processing, chemiluminescence; active compounds read high; z-score at 25 µM; 47,000 compounds, 6% hits; AID 1347074; in the data active = z-score above about 3, passing the limit was not always enough;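 note: plate controls were vehicle for no effect and no enzyme for full effect; higher signal means more uncleaved substrate so more Dicer inhibition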
Numbers without * were called inactive.

What do the screens show for `COC(=O)CSCc1n[nH]c(=O)c2ccccc12`?
Dicer processing: -0.76

Results for CC1=C(C(N)=O)C(c2ccncc2)n2nc(CCCO)nc2N1 (stereo not drawn) ?
Dicer processing: 0.69

What do the screens show for `CCc1sc(-c2c(C#N)c(N)nc3c2CCCCC3)cc1[N+](=O)[O-]`?
Dicer processing: 0.56

Results for COc1ccc(-c2cc(=O)c3ccc(O)cc3o2)cc1 ?
Dicer processing: 0.66

What do the screens show for `N#C/C(=C\c1cc(C#Cc2ccccc2)cs1)C(=O)c1ccco1`?
Dicer processing: -1.8

How did C=CCOc1c(Cl)cc(C2C(C#N)=C(N)Oc3cc(O)ccc32)cc1OC (stereo not drawn) do in these assays?
Dicer processing: -0.24

How did CCC(C)C(=O)Nc1ncc2c(n1)CC(c1ccc(C(C)C)cc1)CC2=O (stereo not drawn) do in these assays?
Dicer processing: 0.71

What do the screens show for `NC(=O)c1nnc2c3c(-c4ccccc4)c(-c4ccccc4)nnc3nn2c1N`?
Dicer processing: -1.1

What do the screens show for `O=[N+]([O-])c1ccc(-c2csc(C3(c4ccc(Cl)cc4Cl)CC3)n2)cc1`?
Dicer processing: -0.07

What do the screens show for `CSc1sc(C(=O)O)c(C)c1S(=O)(=O)c1ccc(Cl)cc1`?
Dicer processing: -0.93

How did Cn1c(SCC(=O)Nc2ccccc2)nnc1SCC(=O)Nc1ccccc1 do in these assays?
Dicer processing: -0.03

What do the screens show for `O=C(O)/C=C\C(=O)NCCc1ccc(Cl)cc1`?
Dicer processing: 7.2

Results for O=C(CSC(=S)N1CCOCC1)c1ccc(Cl)cc1 ?
Dicer processing: -1.3

Results for O=C(Cn1c(=O)sc2ccccc21)Nc1nncs1 ?
Dicer processing: 0.62

Results for N#CC1=CNc2ccccc2N=C1N ?
Dicer processing: 0.36

What do the screens show for `COc1ccc(C(C)C)cc1S(=O)(=O)Nc1ccc(Cl)cn1`?
Dicer processing: 0.52

Results for Cc1ccc2c(O)c(-c3ccccc3)c(=O)[nH]c2c1 ?
Dicer processing: -0.88

Results for O=C(Nc1ccccc1)c1nnc(-c2ccccc2)o1 ?
Dicer processing: -1.3

What do the screens show for `COC(=O)c1cc(Cl)c(C(=O)OC)c2c(C(=O)OC)cc(Cl)c(C(=O)OC)c12`?
Dicer processing: -1.7

What do the screens show for `CN(C)/C=C/C(=O)c1ccc(Cl)cc1`?
Dicer processing: -0.38

How did CC1(C)CC(NC(=O)CCC(=O)NC2CC(C)(C)NC(C)(C)C2)CC(C)(C)N1 do in these assays?
Dicer processing: -0.08

How did CC(C)(C)c1[nH]nc2c1C(c1ccccc1)C(C#N)=C(N)O2 (stereo not drawn) do in these assays?
Dicer processing: -1.8

What do the screens show for `CCCCc1c(C)c(C#N)c2nc3ccccc3n2c1-n1ccnc1C`?
Dicer processing: 8.3*

How did O=C1SC(Nc2ccc(Cl)cc2)C(=O)N1c1ccccc1 (stereo not drawn) do in these assays?
Dicer processing: -2.7

What do the screens show for `CC(C)OCC(O)Cn1c(NCc2ccco2)nc2c1c(=O)[nH]c(=O)n2C` (stereo not drawn)?
Dicer processing: 3.9*

What do the screens show for `Cc1nn(-c2ccc([N+](=O)[O-])cc2)c2[nH]c3ccccc3c(=O)c12`?
Dicer processing: 4.2*

What do the screens show for `Cc1nc(N)[nH]c(=O)c1Oc1ccc(Cl)cc1Cl`?
Dicer processing: -0.15

What do the screens show for `CCCCOc1ccc(CSc2ncn[nH]2)cc1`?
Dicer processing: -0.04

What do the screens show for `Cc1ccc(N2N=C(N)CC2=O)cc1`?
Dicer processing: 2.4

Results for Cc1nc2ccc(CN(C)c3ccc(C(=O)N[C@@H](CCC(=O)O)C(=O)O)s3)cc2c(=O)[nH]1 ?
Dicer processing: 77

What do the screens show for `COc1ccc2c(c1)-c1nc(NC(=O)c3ccco3)sc1CC2`?
Dicer processing: 5*

Results for COC(=O)c1sc(N2C(=O)C(O)=C(C(=O)c3cccs3)C2c2ccc(C(C)C)cc2)nc1C (stereo not drawn) ?
Dicer processing: 2.4

How did O=C(Nc1c(C(=O)c2ccc(F)cc2)oc2ccccc12)c1ccccc1 do in these assays?
Dicer processing: -0.56

What do the screens show for `CC(C)c1ccc(C2C(C(=O)c3cccs3)=C(O)C(=O)N2CCCN2CCOCC2)cc1` (stereo not drawn)?
Dicer processing: 1.3

Results for CC(=O)O[C@]1(C(C)=O)CCC2C3CCC4=CC(=O)CCC4(C)C3(F)C(O)CC21C (stereo partly drawn) ?
Dicer processing: -0.51

What do the screens show for `Cn1c(CNc2nc3ccccc3n2CCN2CCOCC2)nc2ccccc21`?
Dicer processing: -0.51

What do the screens show for `C/C(=N\OCC(=O)Nc1ccc(Cl)cc1)c1ccc(Cl)cc1`?
Dicer processing: 0.25

Results for CC(C)(C)N1CN=C2SC(CO)(CO)C(=O)N2C1 ?
Dicer processing: -0.96

What do the screens show for `CCOC(=S)Nc1cccc2ccccc12`?
Dicer processing: -1.2

How did CC(C)CCNc1nc2c(c(=O)[nH]c(=O)n2C)n1CCO do in these assays?
Dicer processing: 1.4

What do the screens show for `FC(F)(F)c1cc(Cl)c2nc(-c3ccc(Cl)cc3)nn2c1`?
Dicer processing: -1.4

Results for Cc1cc(-c2nnc(SCC(=O)c3ccc(Cl)cc3)o2)no1 ?
Dicer processing: -0.9

Results for O=C(Nc1sc2c(c1C(=O)Nc1ccccc1)CCCC2)c1ccco1 ?
Dicer processing: 3.2*

How did CCOC(=O)c1cccc2c1N[C@@H](c1ccc(C(=O)OC)cc1)[C@H]1CC=C[C@@H]21 do in these assays?
Dicer processing: -1.1

How did Cc1ccc(S(=O)(=O)Nc2ccc(-c3cn4cccc(C)c4n3)cc2)c(C)c1 do in these assays?
Dicer processing: 6.1*

How did O=[N+]([O-])c1ccc(C=Nc2cc(C(F)(F)F)ccc2NCCc2ccccn2)s1 do in these assays?
Dicer processing: -1.3

What do the screens show for `CCOC(=O)c1cc(C)nn1C(=O)c1ccccc1Cl`?
Dicer processing: 0.08

Results for CC(C)(C)c1ccc(C2Nc3cccc4cccc(c34)N2)cc1 ?
Dicer processing: 5*

Results for N#CC1=C(N)Oc2n[nH]c(-c3ccccc3)c2C12C(=O)Nc1ccc(Cl)cc12 (stereo not drawn) ?
Dicer processing: -2.5

What do the screens show for `Cc1ccc(NC2CCS(=O)(=O)C2)cc1` (stereo not drawn)?
Dicer processing: -0.89

How did COc1ccc(CCN2C(=O)CSC2=Nc2ccc(N3CC(C)OC(C)C3)cc2)cc1OC (stereo not drawn) do in these assays?
Dicer processing: 9

Results for CCN1C(=O)C2(/C(=C(/O)c3ccc(OC)c(C)c3)C(=O)C(=O)N2CCOC)c2ccccc21 (stereo not drawn) ?
Dicer processing: -0.28

What do the screens show for `COc1cc(C2C3=C(CCCC3=O)NC3=C2C(=O)CCC3)ccc1OCc1ccccc1F`?
Dicer processing: 0.34

How did COC(=O)C1=C(C)N(c2cc(C)cc(C)c2)C(=O)C1 do in these assays?
Dicer processing: 3.6*

Results for CC1=C(C(=O)OCC2CCCO2)C(c2ccc(F)cc2)C2=C(CC(c3cccs3)CC2=O)N1 (stereo not drawn) ?
Dicer processing: 0.61

How did Cc1cc(O)cc(C)c1NS(=O)(=O)c1ccccc1 do in these assays?
Dicer processing: 3.5*

What do the screens show for `CC(C)(C)c1ccc(OCC(O)CN2CCOCC2)cc1` (stereo not drawn)?
Dicer processing: 2.1

What do the screens show for `C/C(=N\Nc1c(Cl)cc(Cl)cc1Cl)c1cc(F)ccc1O`?
Dicer processing: 2.1

Results for COc1cccc(Oc2c(C(F)(F)F)oc3cc(O)ccc3c2=O)c1 ?
Dicer processing: 1

What do the screens show for `CCOC(=O)C(=CNc1ccc2c(c1)CCN2C(C)=O)C(=O)OCC`?
Dicer processing: 1.5

How did N#CCC(=O)Nc1ccc(F)c(F)c1F do in these assays?
Dicer processing: -1.8

Results for CC1(C(=O)O)NC(c2ccc(O)cc2O)C2C(=O)N(c3ccc(Br)cc3)C(=O)C21 (stereo not drawn) ?
Dicer processing: 5*

How did CCOc1cccc(C2c3c(oc4cc(C)c(C)cc4c3=O)C(=O)N2c2nc(C)c(C)s2)c1 (stereo not drawn) do in these assays?
Dicer processing: 0.36

Results for COCCNC(=O)c1cc2sc3ccccc3c2s1 ?
Dicer processing: 3.9*

Results for FC(F)(F)c1ccnc(NCc2ccco2)n1 ?
Dicer processing: 0.64

Results for CNc1nc2c(Cl)cc(Cl)cc2s1 ?
Dicer processing: 0.48
